Screening data (PubChem)
An excerpt weighted towards active compounds, which were near 2.9% of everything screened.
PAFAH1B3 inh – PAFAH1B3 enzyme inhibitors, primary screen, biochemical, fluorescence polarization, human; Platelet-activating factor acetylhydrolase IB subunit alpha1 (Homo sapiens), Q15102; recombinant PAFAH1B3, FP-rhodamine probe; inhibition, % at 3.39 µM; hit rate 0.28% among 340,000;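 active = inhibition above the screen-wide average of all tested compounds plus 3 SD, cut at about 25% in these data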
PAFAH1B2 inh – PAFAH1B2 enzyme inhibitors, primary screen, biochemical, fluorescence polarization, human. AID 492953, 2010. hit rate 1.2% among 340,000. recombinant PAFAH1B2, FP-rhodamine activity probe. inhibition, % at 3.39 µM. Platelet-activating factor acetylhydrolase IB subunit alpha2 (Homo sapiens), P68402;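 active = inhibition above the mean of all tested compounds plus 3 SD, cut at about 24% in these data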
Target sequence (P68402 whole entry, looked up): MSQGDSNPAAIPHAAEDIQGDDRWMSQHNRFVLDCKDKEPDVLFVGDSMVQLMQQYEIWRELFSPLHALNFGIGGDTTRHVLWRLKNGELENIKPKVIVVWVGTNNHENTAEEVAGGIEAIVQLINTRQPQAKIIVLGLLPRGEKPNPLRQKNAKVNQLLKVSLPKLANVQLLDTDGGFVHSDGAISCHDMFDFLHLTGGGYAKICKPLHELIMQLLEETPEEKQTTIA
PAFAH2 inh – PAFAH2 enzyme inhibitors, primary screen, biochemical, fluorescence polarization, human; recombinant PAFAH2, FP-rhodamine activity probe; AID 492956, 2010; Platelet-activating factor acetylhydrolase 2, cytoplasmic (Homo sapiens), Q99487; hit rate 0.99% among 340,000; inhibition, % at 3.39 µM;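 active = inhibition above the mean over all tested compounds plus 3 SD, cut at about 30% in these data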;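 note: inhibitors block probe labeling of enzyme so polarization drops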
Fam108B inh – mouse Fam108B serine hydrolase inhibitors, primary screen, counter-screen for RBBP9 inhibitor project, biochemical, fluorescence polarization. recombinant Fam108B, FP-Rh probe fluorescence polarization. inhibition, % at 9.51 µM. hit rate 0.33% among 300,000. AID 1947, 2009;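 active = inhibition above the screen mean inhibition plus 3 SD, computed separately per campaign, cut at about 18% in these data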;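 note: inhibitors lower polarization as less probe binds the enzyme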
pPAFAH FP inh – pPAFAH enzyme inhibitors, primary screen, biochemical, fluorescence polarization, human; hit rate 1.5% among 330,000; Platelet-activating factor acetylhydrolase (Homo sapiens), Q13093; recombinant pPAFAH, FP-rhodamine probe fluorescence polarization; inhibition, % at 3.39 µM;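 active = inhibition above the mean inhibition across the screen plus 3 SD, cut at about 25% in these data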;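 note: inhibitors block binding of the rhodamine activity-based probe so polarization drops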
Target sequence (Q13093 whole entry, looked up): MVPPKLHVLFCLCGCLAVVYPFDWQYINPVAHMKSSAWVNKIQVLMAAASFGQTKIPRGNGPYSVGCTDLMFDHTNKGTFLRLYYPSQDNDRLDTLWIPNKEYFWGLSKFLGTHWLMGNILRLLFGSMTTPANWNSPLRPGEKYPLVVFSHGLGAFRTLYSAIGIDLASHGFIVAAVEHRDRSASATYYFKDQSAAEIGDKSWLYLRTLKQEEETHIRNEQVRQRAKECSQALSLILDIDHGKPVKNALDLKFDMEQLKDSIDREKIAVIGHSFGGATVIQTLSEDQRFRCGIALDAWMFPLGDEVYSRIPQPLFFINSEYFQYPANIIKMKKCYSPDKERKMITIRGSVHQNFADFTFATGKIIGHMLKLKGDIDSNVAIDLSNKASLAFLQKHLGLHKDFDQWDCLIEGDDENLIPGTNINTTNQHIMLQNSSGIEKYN
PME-1 inh – PME-1 inhibitors via competitive probe labeling, primary screen, biochemical, fluorescence polarization, FP-Rh probe, HTS | AID 2130, 2009 | inhibition, % at 5.9 µM | recombinant PME-1 | hit rate 0.53% among 320,000 | Protein phosphatase methylesterase 1 (Homo sapiens), Q9Y570;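 active = inhibition above the campaign mean of all compounds plus 3 SD, cut at about 26% in these data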;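 note: competitive labeling of PME-1 active site by serine hydrolase directed probe; inhibitors block probe labeling so polarization falls and inhibition rises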
Each line names hits and unclear results; the compound was inactive in the other large screens.

COc1ccc2c(-c3ccccc3)cc(SCC(N)=O)nc2c1	pPAFAH FP inh 33
CCC1(C)Cc2c(sc3nc(NN)n(C)c(=O)c23)CO1 (stereo not drawn)	PME-1 inh 37
O=C(Nc1ncc(Cc2ccccc2)s1)C1=NCCN1	none
COc1ccc(N2CCN(C(=O)CN(C)S(=O)(=O)c3ccc4c(c3)c(=O)n(C)c(=O)n4C)CC2)cc1	none
COC1=C/C(=C/c2c(N)n3nc(-c4ccc(C)cc4)sc3nc2=O)C=CC1=O	PAFAH1B2 inh 28 (no result: Fam108B inh, pPAFAH FP inh, PME-1 inh)
S=C(NCc1ccc(Cl)cc1Cl)Nc1ccccc1	pPAFAH FP inh 33.2
O=c1cc(N=Nc2ccc(Cl)cc2)[nH]c(=O)[nH]1	none
CCCCCCCC(=O)NNC(=O)c1c(O)c2ccccc2[nH]c1=O	none
Cc1cc(C)nc(SCC(=O)N/N=C/c2cccn2-c2cccc(C(F)(F)F)c2)n1	none
CCOc1cccc(=O)c2c(C)n(Cc3ccccc3)c(C)c12	pPAFAH FP inh 26.5
COc1ccccc1NS(=O)(=O)c1cccc(C(=O)NCC(c2ccco2)N2CCCC2)c1 (stereo not drawn)	none (no result: Fam108B inh)
Cc1cccc(C2C3=C(Nc4[nH]n(-c5ccccc5)c(=O)c42)c2ccccc2C3=O)c1 (stereo not drawn)	PAFAH1B2 inh 52, PAFAH2 inh 62 (no result: Fam108B inh, pPAFAH FP inh, PME-1 inh)
Cc1ccc(S(=O)(=O)N(C)C)cc1NC(=O)COC(=O)CSc1ccccc1	pPAFAH FP inh 28.2
O=C(NNS(=O)(=O)c1cccc(Cl)c1)c1cc(-c2ccc(F)cc2)nc2ccccc12	PAFAH1B2 inh 39.9
O=C(COC(=O)/C=C/c1cccs1)NC(c1ccccc1)c1ccccc1	none
O=c1[nH]n2c(=O)c3c([nH]c2c1N=Nc1cccc(Cl)c1)CCCC3	PAFAH1B2 inh 34.1, PAFAH2 inh 30.4, pPAFAH FP inh 30.9, PME-1 inh 58.1
CC(NC(=O)CSc1n[nH]c(=O)[nH]c1=O)C1CC2CCC1C2 (stereo not drawn)	PAFAH1B2 inh 27
Cc1cc(C(C)(C)CC(C)(C)C)ccc1OCCOCC[N+](C)(C)Cc1ccccc1	none
Cc1ccc(S(=O)(=O)c2nc(S(=O)(=O)c3ccc(C)cc3)c(N3CCN(CCO)CC3)s2)cc1	pPAFAH FP inh 26
COc1ccccc1N1CCN(C(=O)CN(C2CCCCC2)S(C)(=O)=O)CC1	none
O=C(NCCCN1CCCC1=O)c1cc(NS(=O)(=O)c2ccc(F)cc2)cc(NS(=O)(=O)c2ccc(F)cc2)c1	pPAFAH FP inh 33.6
Nc1ccc2c(O)cc(S(=O)(=O)O)cc2c1	PAFAH1B3 inh 60, PAFAH1B2 inh 37, PAFAH2 inh 54 (no result: Fam108B inh, pPAFAH FP inh, PME-1 inh)
Cn1c(CNC(=O)c2ccco2)nnc1SCC(=O)Nc1cccc(Br)c1	none
C=CCn1c(SCC(=O)c2ccc(O)c(O)c2)nnc1-c1cccc(Cl)c1	PAFAH2 inh 39.0, pPAFAH FP inh 28.5 (no result: Fam108B inh)
COc1ccc(-c2n[nH]c(=S)n2-c2ccc(C)cc2C)cc1	none
COc1ccccc1-c1c(C#N)c(N)nc2c1CCc1ccccc1-2	PME-1 inh 40.3
Cc1ccc(Cl)cc1NS(=O)(=O)Cc1ccccc1	pPAFAH FP inh 30.5
O=C(Cc1ncn[nH]1)NCCc1ccccc1	none
COc1ccc(CN2CCCC(C(=O)c3ccc4c(c3)OCO4)C2)c(F)c1 (stereo not drawn)	none
CCCn1c(/C=C/c2ccco2)nc2ccccc21	pPAFAH FP inh 24.9
CCCCC(CC)CNC(=O)CN(C)S(=O)(=O)c1cccc2nsnc12 (stereo not drawn)	PAFAH1B2 inh 25
CCOP(=O)(c1ccccc1)C1(C#N)CC1 (stereo not drawn)	none
Cc1noc(C)c1COc1cccc(C(=O)N(C)Cc2cccs2)c1	none (no result: Fam108B inh)
O=C(COC(=O)c1ccc2ncsc2c1)NCc1cccc(Cl)c1	none (no result: Fam108B inh)
CCOc1ccc(C2C(C#N)=C(N)Oc3cc(O)ccc32)cc1OCC (stereo not drawn)	none
Cc1ccc(NC(=O)CN(C)C(=O)c2ccc3[nH]c4c(c3c2)CC(C)CC4)cc1 (stereo not drawn)	PAFAH1B2 inh 48 (no result: Fam108B inh)
O=C(O)c1ncn(Cc2ccc(Br)cc2)c1C(=O)O	PAFAH1B2 inh 25
CCOC(=O)C1CCN(C(=O)c2cc3cc4cc(OC)ccc4nc3o2)CC1	pPAFAH FP inh 29.1
CCOC(=O)N1CCN(C(=O)c2cccc(S(=O)(=O)Nc3ccc(F)cc3)c2)CC1	none (no result: Fam108B inh, pPAFAH FP inh, PME-1 inh)
COc1cccc2c1C1(O)C2CCCCCCCCCC12OCCCO2 (stereo not drawn)	PAFAH1B2 inh 25.3 (no result: Fam108B inh, pPAFAH FP inh, PME-1 inh)
CCn1c(=O)cc(OCC(=O)O)c2ccccc21	none
CCNc1nc(Oc2ccc(OC)cc2)cc(C(F)(F)F)n1	pPAFAH FP inh 33.2
C=CCn1c(COc2ccc(F)cc2)nnc1SCC(=O)NC1CCS(=O)(=O)C1 (stereo not drawn)	none
Nc1ccc2c(c1)C(=O)C(=O)c1ccccc1-2	PAFAH1B3 inh 76, PAFAH1B2 inh 25, PAFAH2 inh 62, Fam108B inh 66, PME-1 inh 38
CC1(OC(=O)C2CCCC2)C(=O)C=C2C=C(c3ccsc3)N(Cc3ccco3)C=C2C1=O (stereo not drawn)	pPAFAH FP inh 31
Cc1cccc(OCC(=O)N/N=C/C=C/c2ccco2)c1	pPAFAH FP inh 29.9
Cc1ccnc2nc(C(=O)OCC(=O)N3CC(C)CC(C)C3)nn12 (stereo not drawn)	none (no result: Fam108B inh, pPAFAH FP inh, PME-1 inh)
CCOc1ccc(NS(=O)(=O)c2ccc3[nH]c(=O)c(=O)[nH]c3c2)cc1	none (no result: PAFAH1B3 inh, PAFAH1B2 inh, PAFAH2 inh)
O=C(CSC(=S)N1CCCC1)c1cc(Br)cc(Br)c1O	pPAFAH FP inh 25.3 (no result: PAFAH1B3 inh, PAFAH1B2 inh, PAFAH2 inh)
Cc1ccc(-c2csc(NCCn3c(C)nc4cc(C(F)(F)F)ccc43)n2)cc1	PAFAH1B2 inh 36.7 (no result: Fam108B inh, PME-1 inh)
Cc1ccc2c(c1)N(C(=O)CCC(=O)NC1CCN(Cc3ccccc3)CC1)CC(C)O2 (stereo not drawn)	none
CC1=C(C(=O)Nc2cc(C(=O)N3CCN(c4cccc(C)c4)C(C)C3)ccc2C)SCCO1 (stereo not drawn)	none
Cc1cccc(C)c1NC(=O)CN(C)C(=O)c1cc([N+](=O)[O-])ccc1N1CCOCC1	none
Nc1c(C(=O)OCC(=O)Nc2cccc([N+](=O)[O-])c2)[nH]c(=O)[nH]c1=O	pPAFAH FP inh 25.3 (no result: Fam108B inh, PME-1 inh)
CCOC(=O)Cn1c(=O)oc2cc(S(=O)(=O)Nc3cccc(C)c3)ccc21	pPAFAH FP inh 25.8
Cc1noc(/C=C/N(C)C)c1S(=O)(=O)N1CCc2ccccc21	none
Cc1cc(C(=O)OCC(=O)Nc2cc(S(=O)(=O)N(C)C)ccc2C)c2ccccc2n1	PME-1 inh 28.3
CC(Nn1cnnc1)c1cc(Cl)ccc1O (stereo not drawn)	none
Cc1ccc(S(=O)(=O)N(C)CC(=O)O/N=C(\N)c2cccnc2)cc1	none
